Assay outcomes (PubChem)
In the library only some 2% were active in any assay of this set; here they are far more common.
TDP-43 yeast inh – rescues yeast growth from TDP-43 toxicity; TDP-43 expressing yeast growth rescue, BacTiter-Glo, 24 h; Potency, µM (doses to about 46.1 µM), hits mostly activators; 1.8% of 410,000 active; AID 652104; further: nearly all actives have a fitted effect of over 50% in size
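Growth rescue of TDP-43-toxic yeast measured as ATP luminescence (BacTiter-Glo). Cells grown to mid-log in raffinose, induced in galactose at OD600=0.02, exposed to compound 24 hr at 30 deg C.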
FUS suppressor – FUS proteinopathy suppression in yeast | S. cerevisiae FUS-expressing, growth rescue, OD600, 24 h | Potency, µM (top dose mostly 76.6 µM), hits mostly activators | 0.24% of 390,000 active | AID 1347120; further: nearly all actives have a fitted effect of over 55% in size
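Cultures pregrown in 2.5% raffinose medium are shifted to minimal medium containing 2% galactose to express toxic FUS. Compounds are tested at several concentrations. After 24hr at 30C, growth is quantified at 600 nm absorbance.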
mIDH1 inhibitor – blocks human mutant IDH1 R132H enzyme; IDH1-R132H enzyme, NADPH consumption, diaphorase/resazurin fluorescence; O75874; 0.093% of 390,000 active; Potency, µM (doses to about 76.6 µM), hits mostly inhibitors; further: nearly all actives have a fitted effect of over 65% in size
Target sequence (O75874 whole entry R132H, stated change not applied): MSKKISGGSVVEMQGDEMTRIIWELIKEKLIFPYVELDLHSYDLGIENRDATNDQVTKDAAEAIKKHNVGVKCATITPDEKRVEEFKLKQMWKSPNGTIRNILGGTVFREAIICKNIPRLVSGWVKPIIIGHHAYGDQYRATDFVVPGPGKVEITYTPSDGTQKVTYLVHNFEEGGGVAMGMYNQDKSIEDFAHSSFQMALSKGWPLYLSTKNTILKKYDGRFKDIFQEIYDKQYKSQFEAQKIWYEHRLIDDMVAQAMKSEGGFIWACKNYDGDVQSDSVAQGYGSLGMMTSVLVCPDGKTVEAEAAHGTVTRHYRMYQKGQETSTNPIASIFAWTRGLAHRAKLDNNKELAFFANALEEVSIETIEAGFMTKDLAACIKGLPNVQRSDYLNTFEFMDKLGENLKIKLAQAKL
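IDH1-R132H (0.5 ug/mL dispensed) in pH 7.5 Tris buffer was preincubated 30 min with compound, then given a substrate mix of 0.016 mM NADPH and 2 mM alpha-KG for 80 min at room temperature; remaining NADPH was read by diaphorase/resazurin fluorescence.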
aSyn yeast inh – inhibitors of alpha-synuclein toxicity in yeast; Yeast expressing alpha-synuclein, growth rescue, BacTiter-Glo, 24 h; Potency, µM (doses to about 46.1 µM), most hits filed as activators; AID 652106; 0.14% of 370,000 active; further: nearly all actives have a fitted effect of over 65% in size
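Rescue of yeast growth: cells expressing toxic alpha-synuclein, induced in galactose at OD600 0.02, incubated with compound 24 h at 30 C. ATP luminescence quantified growth; inhibitors of toxicity appear as activators.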
Abeta yeast res – restores growth of yeast expressing A-beta42 peptide; Potency, µM (highest dose often 46.1 µM), hits mostly activators; yeast expressing A-beta42, growth rescue, OD600, 48 h; response scale: 0% DMSO, 100% iron-clioquinol control; 0.063% of 410,000 active; further: nearly all actives have a fitted effect of over 55% in size
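Growth rescue measured by 600 nm absorbance after 48 h yeast culture at 30 C with compound. Values normalized between DMSO and an equimolar ferric chloride plus clioquinol control.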
LDHA block – LDHA (human) enzyme inhibition. activity change, % (values are at about 110 or 230 µM). AID 1347041. P00338. purified LDHA, NADH/diaphorase-resazurin fluorescence; hits give low values. 0.15% of 480,000 active; in the data active means activity change below about -30%; inconclusive means mostly about -25% to -30%
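Remaining NADH was detected by diaphorase (0.133 mg/mL) converting 37 µM resazurin to fluorescent resorufin, read at 0 and 20 minutes. The preceding 5-minute room-temperature reaction used 2 nM LDHA, 0.2 mM sodium pyruvate and 0.06 mM NADH at pH 7.4.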
Large screens that a line does not name were inactive. Unless noted, the call rests on the fitted dose curve; in most records, active means well fitted curve in the direction sought with a large enough effect; inconclusive means small, poorly fitted or top-dose-only effect, or another doubt; inactive means no such curve, though single readings can be large; an effect the other way counts as inactive or inconclusive.

Cc1nc(C)c(-c2ccc(SCc3ccccc3C)nn2)s1	TDP-43 yeast inh 16µM
O=C(CN1CCN(c2ccc(F)cc2)CC1)NCC1CCCO1 (configuration not stated)	none
CC(O)(c1cccc(F)c1)c1nc(-c2cccc(C#N)c2)cs1 (configuration not stated)	TDP-43 yeast inh 35.5µM (no result: mIDH1 inhibitor)
COCCN(C(=O)C1CCN(C(=O)c2ccccc2C)CC1)c1c(N)n(CC(C)C)c(=O)[nH]c1=O	LDHA block -47 (no result: FUS suppressor)
Nc1cccnc1Sc1ccc(Cl)cc1	TDP-43 yeast inh inconclusive (no result: aSyn yeast inh)
O=C(Nc1ccc2c(c1)OCCO2)C1C(c2ccccc2)=Nc2ccccc2N1C(=O)c1cccnc1 (configuration not stated)	FUS suppressor 7.94µM (no result: mIDH1 inhibitor)
CCN(CC)C(=O)c1cccc(-c2csc(C(C)(O)c3ccccc3)n2)c1 (configuration not stated)	none (no result: mIDH1 inhibitor)
O=C(Oc1ccc(N(C(=O)c2ccncc2)S(=O)(=O)c2ccc(Cl)cc2)cc1)c1ccncc1	TDP-43 yeast inh inconclusive, aSyn yeast inh inconclusive
CCc1ccc(Cn2nccc2NC(=O)C2CCN(S(=O)(=O)c3ccccc3)CC2)cc1	none (no result: TDP-43 yeast inh, FUS suppressor, mIDH1 inhibitor, aSyn yeast inh, Abeta yeast res)
COc1ccc(NC(=O)c2cc3ccccc3o2)cc1	none
Cc1ccc(C(C)C)c(Oc2nnnn2-c2ccccc2)c1	none
CCOC(=O)c1ccc(NC(=O)c2nc[nH]c2C(=O)N[C@@H](C)C(=O)OC(C)(C)C)cc1	TDP-43 yeast inh 28µM
Cc1noc(/C=C/N(C)C)c1S(=O)(=O)N1CCCC(C(=O)Nc2ccc3c(c2)OCO3)C1 (configuration not stated)	FUS suppressor 5.62µM
CC(=O)Nc1c(C)noc1/C=C\c1ccc(S(=O)(=O)Nc2ccc(C)cc2)cc1	none (no result: TDP-43 yeast inh, FUS suppressor, mIDH1 inhibitor, aSyn yeast inh, Abeta yeast res)
COc1ccc(-c2csc(C(C)(O)c3cccc(OC)c3)n2)cc1 (configuration not stated)	TDP-43 yeast inh inconclusive (no result: mIDH1 inhibitor)
N/C(=C\C(=O)/C=C/c1cccs1)C(Cl)(Cl)Cl	none (no result: TDP-43 yeast inh, FUS suppressor, mIDH1 inhibitor, aSyn yeast inh, Abeta yeast res)
CCNc1c(NC(=O)c2cc(Br)ccc2OC)c(=O)oc2ccccc12	none (no result: TDP-43 yeast inh, FUS suppressor, mIDH1 inhibitor, aSyn yeast inh, Abeta yeast res)
Cc1ccc(C)c(Oc2nnnn2-c2ccccc2)c1	TDP-43 yeast inh 11µM
Cn1nnnc1NCc1ccc(-c2ccccc2)o1	none (no result: TDP-43 yeast inh, FUS suppressor, mIDH1 inhibitor, aSyn yeast inh, Abeta yeast res)
O=[N+]([O-])c1cc(S(=O)(=O)N2CCCCCC2)ccc1F	mIDH1 inhibitor 46µM (no result: FUS suppressor)
Cc1nc(N2CCOCC2)nc(N2CCCCC2C)c1[N+](=O)[O-] (configuration not stated)	TDP-43 yeast inh 20µM
CCc1ccc(-c2nc3ccc(Br)cc3c(C(=O)O)c2C)s1	TDP-43 yeast inh 35.5µM
O=C(Oc1ccc(Br)cc1C(=S)N1CCCC1)c1ccccc1F	TDP-43 yeast inh 16µM (no result: FUS suppressor)
COc1cc(C(=O)NCC2CCCO2)cc(Br)c1OCc1ccccc1 (configuration not stated)	TDP-43 yeast inh 14µM
CCCn1c(NC(=O)c2ccccc2Br)nc2ccccc21	TDP-43 yeast inh 16µM
CCOc1ccccc1C(=O)N1CCC(n2nnc3cc(C(F)(F)F)ccc32)CC1	TDP-43 yeast inh inconclusive
COc1ccc(-c2nnc(SC(C)C(=O)O)o2)cc1 (configuration not stated)	none
CN(C)S(=O)(=O)c1cccc(NC(=O)c2cc3ccccc3o2)c1	TDP-43 yeast inh 8.9µM (no result: aSyn yeast inh)
c1cc(CNCCCN2CCCCC2)ccn1	none (no result: TDP-43 yeast inh, FUS suppressor, mIDH1 inhibitor, aSyn yeast inh, Abeta yeast res)
COc1cccc(-c2cc3nc(C)cc(N4CCN(C(=O)c5ccoc5)CC4)n3n2)c1	none
c1ccc(-n2nnnc2Oc2ccc(-c3nnco3)cc2)cc1	none
CC(C)C[C@@H](C)C(=O)N(Cc1ccccc1)c1ccccc1	none
N#Cc1ccc(-c2ccc3c(c2)OCO3)nc1SCC(=O)Nc1ccccc1Cl	none (no result: TDP-43 yeast inh, FUS suppressor, mIDH1 inhibitor, aSyn yeast inh, Abeta yeast res)
Cc1ccc(NC(=O)c2nc[nH]c2C(=O)N[C@H](C)c2ccccc2)cc1	aSyn yeast inh inconclusive, Abeta yeast res inconclusive
CCOC(=O)c1ccc(N2C(=O)c3n[nH]c(-c4ccco4)c3C2c2ccc(C)cc2)cc1 (configuration not stated)	TDP-43 yeast inh inconclusive, FUS suppressor inconclusive (no result: aSyn yeast inh)
CC(C)(C)OC(=O)NCCCC[C@H](NC(=O)c1[nH]cnc1C(=O)Nc1ccccc1)C(=O)OC(C)(C)C	FUS suppressor inconclusive
CCOCCn1c(SCC(=O)OCC)nc2c1c(=O)[nH]c(=O)n2C	none (no result: TDP-43 yeast inh, FUS suppressor, mIDH1 inhibitor, aSyn yeast inh, Abeta yeast res)
CCOC(=O)CNC(=S)N(Cc1ccccc1F)C1CCCCC1	TDP-43 yeast inh inconclusive, Abeta yeast res 7.1µM
CCCn1c(NC(=O)c2ccc(Br)cc2)nc2ccccc21	none
Cc1ccc(C)c(OCCC(=O)Nc2ccc3c(c2)OCO3)c1	TDP-43 yeast inh 11µM (no result: FUS suppressor)
Clc1ccc(Oc2nnnn2-c2ccccc2)cc1	TDP-43 yeast inh 11µM
O=C(c1ccc(-c2ccccc2Cl)o1)N1CCN(c2ccccc2O)CC1	TDP-43 yeast inh 22µM, aSyn yeast inh inconclusive
NC(=O)C1CCN(C(=O)c2ccc(-c3ccccc3Cl)o2)CC1	none (no result: FUS suppressor)
Cc1ccc(C)c(S(=O)(=O)N(C(=O)c2ccncc2)c2ccc(OC(=O)c3ccncc3)cc2)c1	aSyn yeast inh inconclusive
COc1ccc2cc(/C=C/C(=O)c3cccs3)ccc2c1	none (no result: TDP-43 yeast inh, FUS suppressor, mIDH1 inhibitor, aSyn yeast inh, Abeta yeast res)
CC(C)C[C@H](NC(=O)c1nc[nH]c1C(=O)N[C@@H](CCCCNC(=O)OC(C)(C)C)C(=O)OC(C)(C)C)C(=O)OC(C)(C)C	FUS suppressor inconclusive
O=C(NC[C@H]1CCCO1)c1cccc2c1C(=O)c1ccc(-c3ccc(F)cc3OCc3ccccc3)cc1S2(=O)=O	FUS suppressor 22µM, aSyn yeast inh inconclusive
COc1ccc2nc(C)cc(Sc3nc4ccccc4s3)c2c1	TDP-43 yeast inh 25µM
COC(=O)c1cccc(NC(=S)Nc2cc(Cl)ccc2OC)c1	TDP-43 yeast inh 22µM
